# Screens as filed in PubChem.
# In the library only some 1.1% were active in any assay of this set; here they are far more common.
# OTUD3 block = inhibitors of human OTUD3 deubiquitinase. OTU domain-containing protein 3 (Homo sapiens), Q5T2D3. purified OTUD3, Ub-rhodamine fluorescence, 2 h. inhibition, % at 25 µM. hit rate 0.7% among 47,000. AID 1645858, 2021
# Target sequence (Q5T2D3 whole entry, looked up, the tested form may be a part): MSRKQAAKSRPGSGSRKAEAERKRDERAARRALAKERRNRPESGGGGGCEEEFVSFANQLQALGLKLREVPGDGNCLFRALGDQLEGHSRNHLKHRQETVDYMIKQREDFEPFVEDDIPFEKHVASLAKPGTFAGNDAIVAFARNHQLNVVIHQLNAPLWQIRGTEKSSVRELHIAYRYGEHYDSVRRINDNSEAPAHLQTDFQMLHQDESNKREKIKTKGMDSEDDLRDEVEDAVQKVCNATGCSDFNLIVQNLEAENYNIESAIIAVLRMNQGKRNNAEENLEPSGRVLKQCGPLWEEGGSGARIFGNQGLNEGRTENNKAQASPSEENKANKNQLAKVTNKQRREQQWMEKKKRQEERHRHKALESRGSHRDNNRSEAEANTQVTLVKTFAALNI
# USP7 inh = inhibitors of human USP7 deubiquitinase; purified USP7, Ub-rhodamine cleavage fluorescence; hit rate 0.3% among 47,000; inhibition, % at 20 µM; Ubiquitin carboxyl-terminal hydrolase 7 (Homo sapiens), Q93009; AID 1645854, 2021
# UCHL1 inh = inhibitors of human UCHL1 deubiquitinase; Ubiquitin carboxyl-terminal hydrolase isozyme L1 (Homo sapiens), P09936; purified UCHL1, Ub-rhodamine cleavage fluorescence; inhibition, % at 20 µM; hit rate 0.2% among 47,000; AID 1645859, 2021
# * = called active by the depositor; · = no result given. No stated cut-off is given here; in the data, active means inhibition above about 30%; inactive means the rest.
SMILES,OTUD3 block,USP7 inh,UCHL1 inh
COc1ccc(NC(=O)CNC(=O)c2ccc3nc(-n4cccc4)sc3c2)cc1,32*,-22,11
Cc1ccc(N2CC(c3nc4ccccc4n3CCOc3cccc(C)c3)CC2=O)cc1 (stereo not given),12,32*,5
COc1ccc(C2CCCCCN2C(=O)CN(C)S(=O)(=O)c2ccc(F)cc2)cc1 (stereo not given),5,-1,2
CNC(=O)C1CN(C(=O)c2ccc(OC)cc2)CC12CCCC2 (stereo not given),55*,1,0
COCCN1C(=O)c2ccccc2C(C(=O)Nc2cc(C)ccn2)C1c1cccs1 (stereo not given),7,7,7
CCn1cc(CN2CCc3nc(C(C)C)[nH]c(=O)c3CC2)cn1,0,3,0
CNC(=O)[C@@H]1C[C@@H]2CN(Cc3ccc4ccccc4c3)CCN2[C@@]12C(=O)Nc1ccccc12,-21,-3,0
O=C(Nc1ccccc1C(=O)NC1CCSC1)c1ccc([N+](=O)[O-])cc1 (stereo not given),17,0,1
COc1ccccc1-c1nnc2sc(COc3ccc(F)cc3)nn12,6,-13,1
CC(C)(C)n1ncc2c(=O)n(CC(=O)OCc3ccccc3)cnc21,-3,0,1
O=C(NCc1ccco1)c1ccc(Cn2c(SCc3ccccc3)nc3ccncc32)cc1,75*,59*,3
COc1cccc(NC(=O)C2Cn3ccnc3C3(CCN(C(C)=O)CC3)O2)c1 (stereo not given),32*,-2,-4
CCOC(=O)C1CCCN(Cc2cc(=O)oc3cc(C)c(C(C)C)cc23)C1 (stereo not given),0,6,2
O=C(CN1CCCCC1)Nc1nnc(-c2ccc([N+](=O)[O-])cc2)s1,40*,4,7
COc1cccc(NC(=O)Cn2cc(C(=O)C3CC3)c3ccccc32)c1,9,6,5
COC(=O)c1cc2c(ccn2-c2ccc(F)cc2)n1CC(=O)NC1CCCCC1,14,7,-3
Cc1ccc(CN2C(=O)COc3ccccc3C2=O)cc1,15,-76,2
CCOc1ccnc2c1c(=O)n(CC(=O)NC1CCCC1)c(=O)n2C,-17,-5,-6
CC(C)(C)C(=O)C1C2C(=O)N(c3ccc4c(c3)OCO4)C(=O)C2C2c3ccccc3C=CN12 (stereo not given),55*,-27,11
Cc1cc2c(cc1CCc1cc3c(cc1C)OCO3)OCO2,0,2,-1
CC(C(=O)Nc1cc(Cl)ccc1Cl)N(C)CC(=O)Nc1cccc2ccccc12 (stereo not given),-8,-4,2
Cc1ccc(C)c(NC(=O)Cn2cc(C(=O)C3CC3)c3ccccc32)c1,15,35*,3
Cc1nc(-c2ccc(C(=O)Nc3ccc(F)cc3)cc2)cs1,10,34*,10
CCc1[nH]c(=O)cc2cc(OC)c(OC)cc12,92*,-51,48*
Cc1nc(-c2ncc(C)[nH]2)cc(C2CCCCN2C(=O)C(C)(C)C)n1 (stereo not given),10,4,1
SMILES,OTUD3 block,USP7 inh,UCHL1 inh
COc1ccc(-c2nc(NC(=O)Cc3ccccc3OC)sc2C)cc1,8,5,6
O=C1C=C(O)c2c(O)cc(O)cc2C1=O,99*,85*,94*
Cc1ccc2cc(CN(Cc3cccnc3)S(=O)(=O)c3ccccc3)c(=O)[nH]c2c1,-10,-6,-8
CCCCN1CCN(S(=O)(=O)c2c(C)[nH]c(C)c2-c2nnc(C)o2)CC1,6,5,1
CN(C)C=Nc1nc(SCc2c(F)cccc2Cl)n[nH]1,1,4,0
O=C(Cc1ccccc1F)Nc1nc(-c2ccco2)c(-c2ccco2)s1,58*,-91,-59
COc1c(O)cc(CC(=O)O)c(C(C)=O)c1O,78*,-29,50*
Cc1ccc(CNc2nc(N3CCN(C)CC3)nc3c2cnn3C)cc1,12,4,5
Cc1ccc(Cn2nc(C)c(C(=O)N3CCCc4cc(C)ccc43)c2C)cc1,-13,-154,-1
Cc1ccccc1NC(=O)Cc1nc(-c2cccnc2)n[nH]1,-3,0,-1
CC1CCN(C(=O)c2ccc(CSc3nc4ccncc4n3Cc3ccccc3)cc2)CC1,1,2,1
CC(Sc1nnc(-c2ccccc2F)n1Cc1ccccc1)C(=O)N1CCc2ccccc21 (stereo not given),25,-2,5
